In PubChem BioAssay:

Legend:
[1] = target: PEG-3 (UniProt Q6IN02); experiment: Peg3 promoter luciferase inhibitors, potency, dose response, cell-based, HeLa, CREF/GAPDH counter-screen panel (AID 624167); details: CREF/GAPDH counter-screens; HeLa PEG-Prom luciferase reporter, overnight, run 1, dose range 1, at 100 µM (top of the series) unless noted
[2] = target: PEG-3 (UniProt Q6IN02); experiment: as above; details: CREF/GAPDH counter-screens; HeLa PEG-Prom luciferase reporter, overnight, run 2, dose range 1, at 100 µM (top of the series) unless noted
[3] = tested on: Rat fibroblasts (CREF); experiment: as above; details: CREF/GAPDH counter-screens; run 1, dose range 1, at 100 µM (top of the series)
[4] = tested on: Rat fibroblasts (CREF); experiment: as above; details: CREF/GAPDH counter-screens; run 2, dose range 1, at 100 µM (top of the series)
[5] = inhibitors of PAF-induced NFkB signaling in CF airway cells, dose response, cell-based, uHTS hits, panel, cytotoxicity readout (AID 624344); details: CF bronchial epithelial cells, PAF-induced NFkB reporter inhibition, with PAF, run 1; at 79 µM (top of the series) unless noted
[6] = as above; details: CF bronchial epithelial cells, PAF-induced NFkB reporter inhibition, with PAF, run 2; at 79 µM (top of the series) unless noted
[7] = target: Tumor necrosis factor receptor superfamily member 10B (Homo sapiens) (UniProt O14763); experiment: caspase-8 TRAIL sensitization, hit retest, confirmation, cell-based, NB7+caspase-8, with/without TRAIL, luminescence panel (AID 651596); details: NB7 neuroblastoma + caspase-8, TRAIL sensitization, luminescence viability, with TRAIL, mean of runs, at 10 µM, stronger effect = higher value
Sequence of Tumor necrosis factor receptor superfamily member 10B (Homo sapiens) (O14763 whole entry, looked up): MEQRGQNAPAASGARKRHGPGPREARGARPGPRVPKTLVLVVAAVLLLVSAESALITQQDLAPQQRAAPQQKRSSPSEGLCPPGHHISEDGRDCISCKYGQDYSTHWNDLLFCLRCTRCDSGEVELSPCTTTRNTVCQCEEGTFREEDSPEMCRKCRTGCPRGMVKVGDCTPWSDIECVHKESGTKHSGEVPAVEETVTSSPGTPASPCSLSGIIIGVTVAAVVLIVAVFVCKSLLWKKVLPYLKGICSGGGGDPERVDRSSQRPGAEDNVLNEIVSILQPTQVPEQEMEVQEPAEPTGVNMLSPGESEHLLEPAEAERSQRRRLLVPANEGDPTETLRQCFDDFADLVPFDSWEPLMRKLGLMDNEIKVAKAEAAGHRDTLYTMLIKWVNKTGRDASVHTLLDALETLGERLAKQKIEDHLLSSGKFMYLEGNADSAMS

[8] = as above; details: NB7 neuroblastoma + caspase-8, without TRAIL, luminescence viability, without TRAIL, mean of runs, at 10 µM

Sequence of PEG-3 (Q6IN02 whole entry, looked up): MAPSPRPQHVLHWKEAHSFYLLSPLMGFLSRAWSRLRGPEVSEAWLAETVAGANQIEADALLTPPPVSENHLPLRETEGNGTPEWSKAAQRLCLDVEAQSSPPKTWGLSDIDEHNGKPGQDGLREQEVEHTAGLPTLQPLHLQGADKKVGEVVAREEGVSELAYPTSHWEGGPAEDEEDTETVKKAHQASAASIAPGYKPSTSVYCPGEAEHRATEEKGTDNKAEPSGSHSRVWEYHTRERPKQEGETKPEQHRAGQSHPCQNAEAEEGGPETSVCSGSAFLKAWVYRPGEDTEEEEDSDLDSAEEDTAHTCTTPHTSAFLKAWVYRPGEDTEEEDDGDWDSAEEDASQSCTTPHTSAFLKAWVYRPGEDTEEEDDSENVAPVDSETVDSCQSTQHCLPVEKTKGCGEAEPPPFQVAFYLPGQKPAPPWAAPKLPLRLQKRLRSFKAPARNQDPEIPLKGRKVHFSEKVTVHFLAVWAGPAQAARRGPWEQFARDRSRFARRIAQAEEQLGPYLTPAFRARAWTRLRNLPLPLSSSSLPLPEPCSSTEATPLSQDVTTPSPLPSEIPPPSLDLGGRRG

SMILES	inhibition [1] [%]	inhibition [2] [%]	inhibition [3] [%]	inhibition [4] [%]	inhibition [5] [%]	inhibition [6] [%]	activity [7] [%]	activity [8] [%]
O=C(O)c1ccc(N/N=C/c2ccc(OC(=O)c3cccc(Cl)c3)cc2)cc1	101	99.4	46.5	40				
COc1cccc(OC)c1C(=O)Nc1cc(C)nn1-c1nc2ccccc2[nH]1	37.6	65.1	2.09	12.6	111	101		
Cc1csc(NC(=O)c2ccc(N3CCCC3=O)cc2)n1	88.6	78.1	88.8	90.4			77.3	73.5
O=C(c1ccc(Cl)cc1)N1CCCCC(Sc2nnc(-c3ccc4c(c3)OCO4)o2)C1=O (stereo unspecified)	93.2	67.1	98	85.5			75.8	72.6
C/C(=N\NC(=O)c1cc(C2CC2)nc2ccccc12)c1ccc(O)cc1O	59.9	61.4	31.4	65.1				
C=CCn1c(C)cc(C(=O)CN2C(=O)c3ccccc3S2(=O)=O)c1C	94.5	96.6	99.2	96.4			88.8	91.4
O=C(NCCc1ccccc1F)c1ccc2c(c1)OCCO2	98.5	102	100	99.8			90.4	91
c1cc2c(cc1C1=NNC(=NC3CC3)SC1)OCCO2	98.9	99	99.2	91.3			93.3	90.9
C(=NN1CCCCCC1)c1ccc2ccccc2n1	102	101	101	100			95.4	94.3
CCOc1ccc(NC(=O)c2ccccn2)cc1	88.8	91.5	97.1	95.5			92.4	89.9
O=C(Cn1ncc(Cl)c(Cl)c1=O)N1CCc2ccccc21	99.5	98.6	96.2	95.5			99.5	99.6
C=C1CC2(OC1=O)c1ccccc1CCc1ccccc12	102	101	95.7	97.7			97.2	99.3
C(=N\Nc1nc2ccccc2[nH]1)/c1ccccn1	93.6	101	93.7	96.8			92	95.6
O=c1c(Cl)c(N2CCCCC2)cnn1-c1nc2ccccc2[nH]1	96.7	95	100	100			96.4	96.5
O=C(Nc1ccccn1)c1cc2ccccc2o1	82.3	96.6	99.4	98.8			90.3	89.6
Cc1ccc(C(=O)Nc2ncc([N+](=O)[O-])s2)cc1	91.3	96.1	85.9	88.8			68	62.8
Cc1ccc(-c2nc(-c3ccccn3)no2)cc1	99.3	96	100	99.7			96.8	96.3
Cc1cc(C(=O)CN2C(=O)c3ccccc3S2(=O)=O)c(C)n1CC1CCCO1 (stereo unspecified)	102	99.2	99.2	89.4			87.9	89
C=C1CC(COc2ccc3c(C)c(Cl)c(=O)oc3c2)(c2ccccc2)OC1=O (stereo unspecified)	99.6	101	98.2	98			97.8	99
CCOc1ccc(-c2ccc(SC)nn2)cc1	95	92.5	97.5	98.9			95.2	95.1
CC(=O)n1cc(N(C(=O)CCl)c2ccc(C)cc2)c2ccccc21	102	99	99.7	95.3			99.6	99.7
COc1cc(SC)ccc1C(=O)Nc1nc2ccccc2[nH]1	99.2	101	96.9	97.9			99	99
O=C(CCl)Nc1ccccc1Sc1ccc(Cl)cc1	102	98.7	99.4	100			99.2	99.5
CC(=O)c1cccc(-c2ccnc3c2CC(C(=O)Nc2cccc(NS(C)(=O)=O)c2)O3)c1 (stereo unspecified)	58	65	30	47.2			74.9	73.6
O=C(N/N=C/c1cccs1)c1n[nH]c2c1CCCC2	99.5	94.8	96.4	96.8			81	84.2
